Experimental data published in PubChem BioAssay AID1159580 (chemical genetic matrix, 2015).
The campaign covered roughly 5,500 compounds. About 2,000 (36%) were called active. Roughly 18% stayed inconclusive and do not appear here. Rule as the data show it: active = normalized growth mostly below about 0.91 (no sharp cut-off); inconclusive = no clear call, values can overlap the other calls; inactive = mostly above about 0.92. The list shows a part of the results.

Assay: chemical genetic growth profiling, strain panel (AID 1159580);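 also: tested at 20 µM; growth read once vehicle control cultures reached saturation at 30 °C; 1 = growth at the plate median or of vehicle wells; lower values mean less growth of the strain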
Settings: growth OD
[1] = S. cerevisiae deletion strains, locus YHR030C, strain SLT2, hits give low values
[2] = S. cerevisiae deletion strains, locus YHR079C, strain IRE1, hits give low values
[3] = S. cerevisiae deletion strains, locus YJL095W, strain BCK1, hits give low values
[4] = S. cerevisiae deletion strains, locus YJR066W, strain TOR1, hits give low values
[5] = S. cerevisiae deletion strains, locus YLR113W, strain HOG1, hits give low values
[6] = S. cerevisiae deletion strains, locus YNL183C, strain NPR1, hits give low values
[7] = S. cerevisiae deletion strains, locus YOR231W, strain MKK1, hits give low values
[8] = S. cerevisiae deletion strains, locus YPL256C, strain CLN2, hits give low values
[9] = S. cerevisiae deletion strains, locus YDL101C, strain DUN1, hits give low values
[10] = S. cerevisiae deletion strains, locus YAL013W, strain DEP1, hits give low values
[11] = S. cerevisiae deletion strains, locus YBR229C, strain ROT2, hits give low values
[12] = S. cerevisiae deletion strains, locus YCL061C, strain MRC1, hits give low values
[13] = S. cerevisiae deletion strains, locus YDR150W, strain NUM1, hits give low values
[14] = S. cerevisiae deletion strains, locus YEL061C, strain CIN8, hits give low values
[15] = S. cerevisiae deletion strains, locus YGR078C, strain PAC10, hits give low values
[16] = S. cerevisiae deletion strains, locus YHR087W, strain rtc3, hits give low values
[17] = S. cerevisiae deletion strains, locus YJR043C, strain POL32, hits give low values
[18] = S. cerevisiae deletion strains, locus YJR075W, strain HOC1, hits give low values
[19] = S. cerevisiae deletion strains, locus YLR039C, strain RIC1, hits give low values
[20] = S. cerevisiae deletion strains, locus YLR058C, strain SHM2 (second series), hits give low values
[21] = S. cerevisiae deletion strains, locus YLR085C, strain ARP6, hits give low values
[22] = S. cerevisiae deletion strains, locus YLR262C, strain YPT6, hits give low values
[23] = S. cerevisiae deletion strains, locus YML094W, strain GIM5, hits give low values
[24] = S. cerevisiae deletion strains, locus YMR219W, strain ESC1, hits give low values
[25] = S. cerevisiae deletion strains, locus YMR263W, strain SAP30, hits give low values
[26] = S. cerevisiae deletion strains, locus YMR307W, strain GAS1, hits give low values
[27] = S. cerevisiae deletion strains, locus YNL153C, strain GIM3, hits give low values
[28] = S. cerevisiae deletion strains, locus YNL298W, strain CLA4 (second series), hits give low values
[29] = S. cerevisiae deletion strains, locus YNL322C, strain KRE1, hits give low values
[30] = S. cerevisiae deletion strains, locus YNR030W, strain Alg12, hits give low values
[31] = S. cerevisiae deletion strains, locus YPL055C, strain LGE1, hits give low values
[32] = S. cerevisiae deletion strains, locus YPL241C, strain CIN2, hits give low values
[33] = S. cerevisiae deletion strains, locus YPR135W, strain CTF4, hits give low values
[34] = S. cerevisiae strains, strain wild type, hits give low values

Measured: normalized growth

CC(=O)N[C@@H]1[C@@H](O)[C@H](O)[C@@H](CO)O[C@H]1O
inactive: [1] 0.993 | [2] 0.975 | [3] 0.995 | [4] 0.917 | [5] 0.993 | [6] 0.898 | [7] 0.99 | [8] 0.967

COc1ccc(/C(C#N)=C2C=C/C(=N/O)C(Cl)=C\2)cc1
inactive: S. cerevisiae deletion strains, locus YAR019C, strain CDC15, hits give low values 0.972 | S. cerevisiae deletion strains, locus YBL105C, strain PKC1, hits give low values 0.975 | S. cerevisiae deletion strains, locus YBR135W, strain CKS1, hits give low values 0.959 | S. cerevisiae deletion strains, locus YBR136W, strain MEC1, hits give low values 0.954 | S. cerevisiae deletion strains, locus YBR160W, strain CDC28, hits give low values 0.976 | S. cerevisiae deletion strains, locus YDL017W, strain CDC7, hits give low values 0.984 | S. cerevisiae deletion strains, locus YDL028C, strain MPS1, hits give low values 0.976 | [9] 0.971 | S. cerevisiae deletion strains, locus YDL108W, strain KIN28, hits give low values 0.969 | S. cerevisiae deletion strains, locus YDL132W, strain cdc53, hits give low values 0.948 | S. cerevisiae deletion strains, locus YDL214C, strain PRR2, hits give low values 0.918 | S. cerevisiae deletion strains, locus YDR052C, strain DBF4, hits give low values 0.966 | S. cerevisiae deletion strains, locus YDR054C, strain cdc34, hits give low values 0.958 | S. cerevisiae deletion strains, locus YDR226W, strain ADK1, hits give low values 0.955 | S. cerevisiae deletion strains, locus YDR477W, strain SNF1, hits give low values 0.898 | S. cerevisiae deletion strains, locus YER123W, strain YCK3, hits give low values 0.898 | S. cerevisiae deletion strains, locus YER133W, strain GLC7, hits give low values 0.906 | S. cerevisiae deletion strains, locus YFL009W, strain cdc4, hits give low values 0.962 | S. cerevisiae deletion strains, locus YFL029C, strain CAK1, hits give low values 0.965 | S. cerevisiae deletion strains, locus YFR003C, strain YPI1, hits give low values 0.97 | S. cerevisiae deletion strains, locus YFR019W, strain FAB1, hits give low values 0.949 | S. cerevisiae deletion strains, locus YFR028C, strain CDC14, hits give low values 0.948 | S. cerevisiae deletion strains, locus YGR040W, strain KSS1, hits give low values 0.864 | S. cerevisiae deletion strains, locus YGR052W, strain FMP48, hits give low values 0.925 | S. cerevisiae deletion strains, locus YGR092W, strain DBF2, hits give low values 0.822 | [1] 0.879 | [2] 0.996 | S. cerevisiae deletion strains, locus YHR082C, strain KSP1, hits give low values 0.937 | S. cerevisiae deletion strains, locus YHR205W, strain SCH9, hits give low values 0.775 | S. cerevisiae deletion strains, locus YIL147C, strain SLN1, hits give low values 0.968 | [3] 0.842 | S. cerevisiae deletion strains, locus YJL128C, strain PBS2, hits give low values 0.942 | S. cerevisiae deletion strains, locus YJL157C, strain FAR1, hits give low values 0.926 | S. cerevisiae deletion strains, locus YJR016C, strain ILV3, hits give low values 0.954 | S. cerevisiae deletion strains, locus YJR066W, strain TOR1 (second series), hits give low values 0.85 | [4] 0.887 | S. cerevisiae deletion strains, locus YKL048C, strain ELM1, hits give low values 0.929 | S. cerevisiae deletion strains, locus YKL067W, strain YNK1, hits give low values 0.932 | S. cerevisiae deletion strains, locus YKL101W, strain HSL1, hits give low values 0.893 | S. cerevisiae deletion strains, locus YKL193C, strain SDS22, hits give low values 0.964 | S. cerevisiae deletion strains, locus YKL203C, strain TOR2, hits give low values 0.866 | S. cerevisiae deletion strains, locus YLR133W, strain CKI1, hits give low values 0.913 | S. cerevisiae deletion strains, locus YLR403W, strain SFP1, hits give low values 0.866 | S. cerevisiae deletion strains, locus YML070W, strain DAK1, hits give low values 0.915 | S. cerevisiae deletion strains, locus YMR001C, strain CDC5, hits give low values 0.959 | S. cerevisiae deletion strains, locus YMR205C, strain PFK2 (second series), hits give low values 0.941 | S. cerevisiae deletion strains, locus YMR277W, strain FCP1, hits give low values 0.967 | S. cerevisiae deletion strains, locus YNL006W, strain LST8, hits give low values 0.985 | S. cerevisiae deletion strains, locus YNL020C, strain ARK1, hits give low values 0.922 | S. cerevisiae deletion strains, locus YNL161W, strain CBK1, hits give low values 0.973 | [6] 0.862 | S. cerevisiae deletion strains, locus YNL207W, strain RIO2, hits give low values 0.961 | S. cerevisiae deletion strains, locus YNL222W, strain SSU72, hits give low values 0.971 | S. cerevisiae deletion strains, locus YNL307C, strain MCK1 (second series), hits give low values 0.874 | S. cerevisiae deletion strains, locus YOL078W, strain AVO1, hits give low values 0.958 | S. cerevisiae deletion strains, locus YOL136C, strain PFK27, hits give low values 0.894 | S. cerevisiae deletion strains, locus YOR061W, strain CKA2, hits give low values 0.903 | S. cerevisiae deletion strains, locus YOR119C, strain RIO1, hits give low values 0.87 | [7] 0.905 | S. cerevisiae deletion strains, locus YOR329C, strain SCD5, hits give low values 0.985 | S. cerevisiae deletion strains, locus YPL031C, strain PHO85, hits give low values 0.854 | S. cerevisiae deletion strains, locus YPL153C, strain RAD53, hits give low values 0.899 | S. cerevisiae deletion strains, locus YPL204W, strain HRR25, hits give low values 0.864 | S. cerevisiae deletion strains, locus YPL209C, strain IPL1, hits give low values 0.977 | [8] 0.967 | S. cerevisiae deletion strains, locus YPR025C, strain CCL1, hits give low values 0.977 | S. cerevisiae deletion strains, locus YPR106W, strain ISR1, hits give low values 0.96 | S. cerevisiae deletion strains, locus YPR111W, strain DBF20, hits give low values 0.942 | S. cerevisiae deletion strains, strain NNK1, hits give low values 0.979 | S. cerevisiae deletion strains, strain TSCII, hits give low values 0.959
active: [5] 0.851

Cc1ccc(S(=O)(=O)/C(C#N)=N\O)cc1
inactive: [10] 0.989 | [11] 0.999 | [12] 1.01 | [9] 1.01 | [13] 1.02 | [14] 0.985 | [15] 0.997 | S. cerevisiae deletion strains, locus YGR229C, strain SMI1, hits give low values 0.988 | [1] 0.948 | [16] 0.979 | S. cerevisiae deletion strains, locus YJL187C, strain SWE1, hits give low values 0.987 | [17] 0.977 | [18] 1.03 | [19] 0.98 | [20] 0.997 | [21] 1.04 | [22] 0.984 | [23] 1.02 | [24] 1 | [25] 0.932 | [26] 1.12 | [27] 0.989 | [28] 0.977 | [29] 0.993 | [30] 0.998 | [31] 1.11 | [32] 1.02 | [33] 0.906 | [34] 0.971

Cc1ccc(/C(C#N)=C2C=C/C(=N/O)C(Cl)=C\2Cl)cc1
active: [1] 0.631 | [22] 0.816 | [30] 0.877
inactive: [10] 0.953 | [11] 0.961 | [12] 0.965 | [9] 0.983 | [13] 0.963 | [14] 0.959 | [15] 0.975 | [16] 1 | [17] 1.01 | [18] 1 | [19] 0.865 | [20] 0.999 | [21] 0.825 | [23] 0.973 | [24] 0.991 | [25] 0.984 | [26] 0.721 | [27] 0.962 | [28] 0.885 | [29] 0.98 | [31] 0.949 | [32] 0.952 | [33] 0.681 | [34] 0.929
